# The panel holds about 83,000 compounds, 20% with a hit somewhere; the sample as a whole holds those more often.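 Assay: single dose, 48 h. Readout: percent growth (0 = no net growth; negative = cell death). Active: <10.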 Unmarked numbers belong to inactive results. Activity calls are given as the source filed them.
# Assays:
# Assay in all cases: NCI-60 one-dose screen, 48 h (100 = growth as untreated, 0 = no growth, -100 = all killed)
# Details in all cases: 10 µM unless noted
# DU-145 prostate = test system: DU-145 prostate
# K-562 leukemia = test system: K-562 leukemia
# MALME-3M melanoma = test system: MALME-3M melanoma
# MDA-MB-231 breast = test system: MDA-MB-231 breast
# RXF 393 renal = test system: RXF 393 renal
# SF-268 CNS = test system: SF-268 CNS
# SF-295 CNS = test system: SF-295 CNS
# SF-539 CNS = test system: SF-539 CNS
# UACC-257 melanoma = test system: UACC-257 melanoma
# M14 melanoma = test system: M14 melanoma
SMILES,growth (DU-145 prostate),growth (K-562 leukemia),growth (MALME-3M melanoma),growth (MDA-MB-231 breast),growth (RXF 393 renal),growth (SF-268 CNS),growth (SF-295 CNS),growth (SF-539 CNS),growth (UACC-257 melanoma),growth (M14 melanoma)
C#CCCCNCCNc1ccnc2cc(Cl)ccc12,74.5%,19.9%,88.8%,66.3%,36.2%,87.7%,48.2%,-13.9% (active),0.503% (active),61.3%
OC(c1ccccc1)(c1ccccc1)C1CCN(c2ccc3nnc(Cl)n3n2)CC1,54.6%,10.7%,26.8%,68%,32.8%,63.7%,19%,51.8%,72.9%,39.2%
O=C(Nc1ccc(-c2ccc3c(c2)NC(=O)/C3=C\c2ccc[nH]2)cc1)Nc1cccc(Cl)c1,24.6%,7.56% (active),7.96% (active),-23.1% (active),-53.6% (active),32%,-31% (active),-79.8% (active),22.3%,9.34% (active)
O=c1[nH]c2ccccc2cc1COc1ccc(Nc2nccc(-c3ccc(Cl)cc3)n2)cc1,89%,95.2%,105%,105%,91.8%,105%,90.8%,91.6%,107%,107%
CCOC(=O)c1ccc(NC(=S)NC(=O)c2cccc(NC(=O)c3ccc(C)cc3)c2)cc1,105%,76.3%,71.9%,39.1%,66.9%,102%,90.9%,44.9%,78.6%,80.7%
Cc1ccc(C2CC(c3ccc(NC(=O)Nc4ccccc4)cc3)=NN2c2ccc(S(C)(=O)=O)cc2)cc1 (stereo not given),3.25% (active),13.1%,-25.1% (active),-70.1% (active),-78.9% (active),9.34% (active),-20.3% (active),-97% (active),34.3%,-44.8% (active)
COc1cc(C2CC(c3ccc(Cl)cc3)=Nc3c(N)nc(N)nc3N2)ccc1Oc1nc(Nc2ccc(F)cc2)nc(N(C)C)n1 (stereo not given),60%,8.16% (active),54.1%,23.8%,-4.44% (active),52.2%,53.3%,63.7%,47.9%,43.2%
COc1ccc(NC(=O)CSc2nnc(-c3ccc(-c4nc5ccccc5[nH]4)cc3)o2)cc1,5.8% (active),22.2%,10.2%,19.2%,-54.4% (active),49.6%,74.8%,-86.6% (active),36.4%,1.64% (active)
O=C(N/N=C/c1c[nH]c2ccccc12)Nc1ccccc1Cl,6.12% (active),12.2%,33.3%,16.5%,-36.1% (active),7.97% (active),-37.1% (active),-10.7% (active),43.8%,10.9%
COc1cccc(-c2ccc(/C=N/NC(=O)c3[nH]c4ccc(Br)cc4c3-c3ccccc3)s2)c1,2.3% (active),15.7%,33.1%,-20.5% (active),-63% (active),-9.89% (active),-46.2% (active),-83.9% (active),45.7%,-4.68% (active)
C[C@H]1[C@@H](CC(=O)N[C@@H](Cc2coc3ccccc23)B(O)O)O[C@@H]2OC3(C)CC[C@H]4[C@H](C)CC[C@@H]1[C@@]24O3,45%,14.8%,-41.6% (active),-68.3% (active),-59% (active),17.5%,-65.7% (active),-91.6% (active),-45.3% (active),-33.7% (active)
O=C1Nc2cc(-c3ccc(NS(=O)(=O)c4ccc([N+](=O)[O-])cc4)cc3)ccc2/C1=C/c1ccc[nH]1,-44.9% (active),12.6%,-0.842% (active),12.3%,-44.3% (active),46.6%,-32.7% (active),-54.4% (active),4.04% (active),-13.9% (active)
Cc1cccc(-c2ccccc2Oc2ccc3nnc(Cl)n3n2)c1,111%,103%,94.4%,107%,107%,106%,95.3%,98.8%,99%,97.6%
C#CCN(C)CCCOc1ccc(N(C)C(=O)c2cc(C(C)C)c(O)cc2O)cc1Cl,24.3%,3.57% (active),-27.8% (active),-15.8% (active),22.3%,41.4%,6.57% (active),17.3%,9.35% (active),0.868% (active)
Cc1ccc(C(=O)Nc2cccc(C(=O)NC(=S)Nc3ccc(S(N)(=O)=O)cc3)c2)cc1,77.3%,71.2%,59.8%,81.3%,46.4%,61.4%,60.3%,76.4%,79.1%,83.7%
CCOc1ccccc1[C@H]1C(C(=O)c2ccc(Cl)cc2)C2(N[C@@H]1c1ccccc1)C(=O)Nc1ccc(Br)cc12 (stereo not given in full),23%,-13% (active),-15% (active),-68.7% (active),-88.4% (active),14.2%,-42.6% (active),-70.2% (active),44%,-38% (active)
O=C(N/N=C/c1ccsc1)c1[nH]c2ccc(Br)cc2c1-c1ccccc1,-26.4% (active),4.77% (active),-72.5% (active),-69.9% (active),-47.5% (active),-56.1% (active),-87.5% (active),-95.5% (active),-51.9% (active),-73.8% (active)
O=C(N/N=C/c1ccc(-c2cccc([N+](=O)[O-])c2)s1)c1[nH]c2ccc(Br)cc2c1-c1ccccc1,106%,92.7%,86.1%,74.6%,90.8%,92.7%,103%,96.6%,85.6%,75.2%
CC[C@]12C=CCN3CC[C@]4(C(=C(C(=O)OC)C1)Nc1cc(OC)c([C@@H]5[C@H]6O[C@H]6[C@@]6(CC)CC(C(=O)OC)=C7Nc8cc(OC)ccc8[C@@]78CCN5[C@@H]68)cc14)[C@@H]32,70.2%,13.7%,44.4%,52.6%,48.1%,57.3%,53.8%,61.4%,75.2%,60.2%
Cc1ccc2nc(SCc3ccccc3F)n(-c3ccccc3)c(=O)c2c1,108%,83.8%,118%,76.1%,104%,113%,89.5%,99.5%,106%,95.3%
Nc1nc2cc(-c3ccc4ncnc(NCc5ccccc5)c4c3)ccc2o1,15.9%,25.9%,-23.8% (active),-48.8% (active),-75.6% (active),25%,-42.3% (active),-86.5% (active),68.4%,22.4%
COc1cccc2nc(Nc3cccc(NC(=O)c4ccc(CN5CCN(C)CC5)c(C(F)(F)F)c4)c3)ccc12,-83.5% (active),2.54% (active),-96.4% (active),-97.9% (active),-98.5% (active),-54.4% (active),-95.1% (active),-100% (active),-83.1% (active),-85.2% (active)
COc1cc2cc(C(=O)N3C[C@@H](CCl)c4c3cc(OC(=O)N(CCC(=O)N3CCN(C)CC3)C3CCCCC3)c3ccccc43)[nH]c2c(OC)c1OC,-73.5% (active),-20.6% (active),-97.6% (active),-61.4% (active),-93.3% (active),-41.5% (active),-68.3% (active),-93% (active),-78.6% (active),-84.5% (active)
ClC(Cn1ncc2c(Nc3cccc(Br)c3)nc(SCCN3CCOCC3)nc21)c1ccc(Br)cc1 (stereo not given),28.6%,-37.7% (active),-38% (active),-51.8% (active),-62.2% (active),44.7%,-71.3% (active),-79.1% (active),-42.8% (active),-19.5% (active)
